# Screens deposited in PubChem by several laboratories.
# KKLEB tox: reduces viability of KKLEB cystic fibrosis airway cells | KKLEB CF airway cells viability, ATPlite luminescence, overnight; stronger effect = lower value; cells stimulated with P. aeruginosa culture filtrate | actives 0.36% (n = 360,000) | activity change (cytotoxicity), % at 5 µM;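 active means corrected activity change at or below -50% at 5 µM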
# Shn3 inh set2: inhibitors of Schnurri-3 3'UTR reporter in osteoblasts; Clone20 osteoblast Shn3 3'UTR firefly luciferase, 24 h; inhibition, % at 12.5 µM; actives 0.52% (n = 360,000); AID 588674;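 active means mean inhibition of at least 75% with every replicate also reaching 75%; inconclusive means mean inhibition at least 75% but some replicate below; inactive means mean inhibition below 75%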;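 further: 0% = median of neutral control wells and 100% = pilot-screen positive control compound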
# CF NFkB block: cystic fibrosis NF-kB activation inhibition; KKLEB NF-kB-GFP reporter, PAF-induced, GFP fluorescence overnight; inhibition, % at 5 µM; actives 0.86% (n = 360,000); AID 588850;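 active means at least 50% inhibition at 5 µM, scaled per plate between neutral and stimulator controls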;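 further: PAF is a Pseudomonas aeruginosa culture filtrate used as stimulus; plate controls were PAF-stimulated DMSO wells for no effect and unstimulated DMSO wells for full effect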
# HIF-2a inh: inhibitors of HIF-2a; 786-0 RCC cells HIF-2a reporter, luciferase luminescence, overnight; inhibition, % at 18.8 µM; actives 0.72% (n = 360,000); AID 624352;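 active means inhibition of the luminescence signal of 40% or more relative to plate controls, in a single-dose primary screen at 18.75 µM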
# MITF TRPM1 inh: inhibitors of MITF-driven TRPM1 promoter in melanoma cells; SK-MEL-5 TRPM1 promoter luciferase, 24 h; inhibition, % at 12.5 µM; actives 0.83% (n = 330,000); AID 488899;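 active means mean inhibition across replicates of 60% or more, whatever share of single replicates reaches that level; inconclusive means some that reach 60%, reason not given; inactive means mean inhibition across replicates below 60%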
# Peg3 prom inh: inhibitors of Peg3 promoter; HeLa PEG-Prom luciferase reporter, luminescence, overnight; inhibition, % at 20 µM; actives 1.7% (n = 360,000); AID 588405;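 active means inhibition of at least 50% at 20 µM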
# Mdm2 MdmX conf: Mdm2/MdmX (human) interaction inhibition, confirmed; shares compounds with HIF-2a inh; SaOS-2 split-luciferase Mdm2/MdmX complementation, luminescence; inhibition, % at 8 µM; actives 99% (n = 740); AID 504601;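 active means mean inhibition of the luminescence signal across two replicates at or above 26 percent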
# Target sequence (O15151 whole entry, looked up): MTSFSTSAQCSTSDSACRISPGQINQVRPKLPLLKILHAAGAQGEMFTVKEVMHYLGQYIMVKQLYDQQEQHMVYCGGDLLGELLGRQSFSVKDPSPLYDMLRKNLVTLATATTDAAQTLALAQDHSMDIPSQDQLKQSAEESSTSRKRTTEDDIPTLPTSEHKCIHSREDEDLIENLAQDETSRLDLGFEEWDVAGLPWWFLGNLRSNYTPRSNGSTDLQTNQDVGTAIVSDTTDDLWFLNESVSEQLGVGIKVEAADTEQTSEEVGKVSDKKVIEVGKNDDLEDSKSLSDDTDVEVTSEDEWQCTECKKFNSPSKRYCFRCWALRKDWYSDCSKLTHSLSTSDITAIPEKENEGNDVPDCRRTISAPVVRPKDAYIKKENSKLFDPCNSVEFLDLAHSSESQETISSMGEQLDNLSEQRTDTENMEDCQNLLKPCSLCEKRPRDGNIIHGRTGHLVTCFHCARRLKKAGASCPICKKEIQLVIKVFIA
# Target sequence (Q00987 whole entry, looked up): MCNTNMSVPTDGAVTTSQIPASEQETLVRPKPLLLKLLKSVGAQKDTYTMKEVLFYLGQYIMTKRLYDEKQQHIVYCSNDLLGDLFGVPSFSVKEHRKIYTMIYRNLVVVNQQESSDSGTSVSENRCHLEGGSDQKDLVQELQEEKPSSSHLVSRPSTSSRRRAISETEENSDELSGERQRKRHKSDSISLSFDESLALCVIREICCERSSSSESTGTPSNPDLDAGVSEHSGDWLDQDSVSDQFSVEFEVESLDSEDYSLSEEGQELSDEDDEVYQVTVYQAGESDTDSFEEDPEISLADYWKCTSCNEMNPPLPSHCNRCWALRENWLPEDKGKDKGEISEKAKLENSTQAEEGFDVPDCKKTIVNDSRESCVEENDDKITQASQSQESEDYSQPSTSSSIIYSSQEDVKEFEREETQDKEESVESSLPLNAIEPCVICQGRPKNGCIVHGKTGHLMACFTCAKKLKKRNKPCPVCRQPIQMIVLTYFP
# HIF-2a conf: HIF-2a inhibition, single concentration confirmation; inhibition, % at 18.8 µM; AID 651580; shares compounds with HIF-2a inh; 786-0 RCC cells, HIF-2a luciferase reporter luminescence, overnight; actives 56% (n = 1,800);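 active means mean inhibition across four replicates of at least 40 percent at the single tested concentration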
# HIF-1a cs: HIF-1a inhibition counter-screen for HIF-2a hits | actives 72% (n = 1,800) | MiaPaCa-2 HIF-1a luciferase reporter, desferoxamine, overnight | inhibition, % at 18.8 µM | shares compounds with HIF-2a inh | AID 651589;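 active means mean inhibition of the reporter signal across four replicates at the single tested dose of 50% or more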
# Numbers without * were called inactive; ? = inconclusive; / = no result given. Rows were chosen to be rich in hits. Some 2.8% of all compounds tested hit in one or more screens of this group.
SMILES,KKLEB tox,Shn3 inh set2,CF NFkB block,HIF-2a inh,MITF TRPM1 inh,Peg3 prom inh,HIF-2a conf,HIF-1a cs,others
CC1(C)CC[C@]2(C(=O)O)CC[C@]3(C)C(=CC[C@@H]4[C@@]5(C)CC[C@H](O[C@@H]6O[C@H](C(=O)O)[C@@H](O)[C@H](O[C@@H]7OC[C@H](O)[C@H](O)[C@H]7O)[C@H]6O)C(C)(C)[C@@H]5CC[C@]43C)[C@@H]2C1,-95*,71,88*,55*,6,59*,94*,52*,
Cc1ccc2c(c1)c1ccc3c(c1n2C)C(=O)C=CC3=O,-3,95*,-2,79*,93*,107*,/,/,Mdm2 MdmX conf=102*
Cc1ccc(C)c(S(=O)(=O)N2CCN(C(=O)c3n[nH]c(=O)c4ccccc34)CC2)c1,2,13,9,11,17,-1,/,/,
O=C1c2ccc(Cl)cc2S(=O)(=O)c2cccc(C(=O)N3CCC(Cc4ccccc4)CC3)c21,-29,-12,17,50*,0,91*,14,105*,
O=C(N/N=C/c1ccc([N+](=O)[O-])o1)c1ccc2c(c1)OCO2,-2,24,-5,56*,98*,13,52*,59*,
Cc1ccc(S(=O)(=O)c2ccc([N+](=O)[O-])cn2)cc1,-72*,95*,96*,83*,91*,107*,62*,65*,Mdm2 MdmX conf=103*
CC(=O)Nc1ccc(Nc2cc(C)nc3c(-c4ccccc4)cnn23)cc1,-10,28,19,53*,-1,39,78*,93*,
O=C(CSc1nnc(CNC(=O)c2cccs2)o1)Nc1ccc(F)cc1F,-7,-2,-6,10,8,0,/,/,
COc1ccccc1-c1ccc([C@@H]2C[C@H]3[C@@H](CN2)CON3C)cc1,2,-33,19,-36,/,-59,/,/,
O=C(Nc1ccc(Cl)cn1)c1ccc(-c2ccc(Cl)c(Cl)c2)o1,2,-25,-22,3,-3,-11,/,/,
O=C1c2ccccc2-c2nc3ccccc3nc21,16,-89,-30,-258,-31,-215,/,/,
COc1ccc(S(=O)(=O)N2CCC[C@H]2C(=O)N2CCC[C@H]2C(=O)N[C@@H](C)c2ccccc2)cc1C,/,/,/,-3,/,/,/,/,
CCCC(=O)N1CCN(c2ccc(NC(=O)c3ccc([N+](=O)[O-])o3)cc2)CC1,-63*,44,90*,94*,89*,100*,64*,97*,
Cc1ccc(/C=C/C(O)=C2/C(=O)N(C)C3(C)CC2c2ccccc2O3)cc1 (stereo not drawn),-3,-8,15,83*,11,39,37,97*,
O=S(=O)(c1cccs1)N1CCC2(CC1)OCCN2S(=O)(=O)c1ccccc1,10,13,14,6,0,4,/,/,
Cc1ccc(S(=O)(=O)N2C[C@H]3C(=O)C[C@@H](c4ccccc4)N(S(=O)(=O)c4ccc(C)cc4)[C@H]3C[C@H]2c2ccccc2Cl)cc1,-11,0,14,-6,/,9,/,/,
COc1ccc(NC(=O)CSc2c3c(nc4ccccc24)CCCC3)c(OC)c1,-6,45,31,47*,14,5,9,91*,
CC(=O)Nc1sc2c(c1-c1nc3ccccc3s1)CCN(C(C)C)C2,-31,81,-1,40*,77*,99*,/,/,Mdm2 MdmX conf=101*
NNC(=O)c1cc2ccccc2cc1O,7,50,8,69*,76*,39,81*,75*,
O=[N+]([O-])c1cc(S(=O)(=O)C(F)(F)F)ccc1Sc1nc2ccccc2[nH]1,-24,16,50*,93*,96*,104*,69*,106*,
Cc1cc(=O)[nH]c2sc(C(=O)N3c4ccccc4CC3C)c(N)c12 (stereo not drawn),-4,-9,28,1,7,24,/,/,
Nc1ncnc2c1ncn2-c1ccccc1Cl,9,2,0,-20,6,-18,/,/,
Cn1nc2c3cc(F)ccc3n(Cc3ccc(F)cc3)cc-2c1=O,-1,-9,8,18,-1,31,/,/,
Cc1cc(S(=O)(=O)c2ccc([N+](=O)[O-])cn2)ccc1Br,-73*,98*,91*,93*,90*,107*,22,89*,
C=CCC(Nc1ccccc1)C12C=CC(O1)C(C(=O)OC)=C2C(=O)OC (stereo not drawn),-24,35,38,92*,80*,92*,94*,98*,
SMILES,KKLEB tox,Shn3 inh set2,CF NFkB block,HIF-2a inh,MITF TRPM1 inh,Peg3 prom inh,HIF-2a conf,HIF-1a cs,others
CC(C)(C)OC(=O)N[C@@H](Cc1ccccc1)c1nnc(SCC(N)=O)o1,15,9,-6,9,-1,6,/,/,
COc1ccc(Br)cc1C(C[N+](=O)[O-])c1c(N)n(C)c(=O)n(C)c1=O (stereo not drawn),-8,55,-8,58*,80*,68*,21,86*,
CC(C)(C)c1ccc(C(=O)NCCOc2ccccc2F)cc1,-1,24,13,41*,26,67*,61*,73*,
CC(=O)CC1OC(=O)C(Br)=C1NCc1ccccc1 (stereo not drawn),-10,10,9,42*,-21,104*,17,76*,
Cc1oc(-c2cccc(Cl)c2)nc1CSCC(=O)O,0,-10,-8,43*,27,16,35,32,
Cc1cc(S(=O)(=O)Nc2ncnc3sccc23)ccc1F,12,-16,9,7,/,-1,/,/,
O=C1OCCC1Sc1nc2cc(Cl)ccc2n1Cc1ccccc1 (stereo not drawn),-4,12,9,51*,1,10,4,8,
CCCCN1C[C@H](COC(=O)CCC)Oc2cccc(F)c2S1(=O)=O,15,0,-4,2,-11,-1,/,/,
N#C/C(=C\C=C\c1ccccc1[N+](=O)[O-])C(=O)NC1CCCCC1,0,3,-40,84*,72*,107*,21,104*,Mdm2 MdmX conf=101*
CCN(CC)S(=O)(=O)c1cc(NC(=O)Cn2ncc(Cl)c(Cl)c2=O)ccc1C,-66*,16,89*,97*,85*,101*,48*,104*,Mdm2 MdmX conf=103*
NC(=O)c1ccsc1NC(=O)COC(=O)/C=C/c1ccc([N+](=O)[O-])cc1,-4,0,13,6,9,17,/,/,
